Screens deposited in PubChem by National Center for Advancing Translational Sciences (NCATS).
RXFP1 antag: blocks the human relaxin receptor RXFP1. Q9HBX9. HEK293-RXFP1, relaxin-stimulated cAMP HTRF, 30 min; active compounds read low. activity change, negative = inhibition, % at 57.5 µM. actives 0.59% (n = 350,000). AID 1259400;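 active = activity change of -60% or lower, but not beyond a set lower limit; inconclusive = change between -60% and -40%, or beyond the set limit; inactive = change above -40%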
Target sequence (Q9HBX9 whole entry, looked up): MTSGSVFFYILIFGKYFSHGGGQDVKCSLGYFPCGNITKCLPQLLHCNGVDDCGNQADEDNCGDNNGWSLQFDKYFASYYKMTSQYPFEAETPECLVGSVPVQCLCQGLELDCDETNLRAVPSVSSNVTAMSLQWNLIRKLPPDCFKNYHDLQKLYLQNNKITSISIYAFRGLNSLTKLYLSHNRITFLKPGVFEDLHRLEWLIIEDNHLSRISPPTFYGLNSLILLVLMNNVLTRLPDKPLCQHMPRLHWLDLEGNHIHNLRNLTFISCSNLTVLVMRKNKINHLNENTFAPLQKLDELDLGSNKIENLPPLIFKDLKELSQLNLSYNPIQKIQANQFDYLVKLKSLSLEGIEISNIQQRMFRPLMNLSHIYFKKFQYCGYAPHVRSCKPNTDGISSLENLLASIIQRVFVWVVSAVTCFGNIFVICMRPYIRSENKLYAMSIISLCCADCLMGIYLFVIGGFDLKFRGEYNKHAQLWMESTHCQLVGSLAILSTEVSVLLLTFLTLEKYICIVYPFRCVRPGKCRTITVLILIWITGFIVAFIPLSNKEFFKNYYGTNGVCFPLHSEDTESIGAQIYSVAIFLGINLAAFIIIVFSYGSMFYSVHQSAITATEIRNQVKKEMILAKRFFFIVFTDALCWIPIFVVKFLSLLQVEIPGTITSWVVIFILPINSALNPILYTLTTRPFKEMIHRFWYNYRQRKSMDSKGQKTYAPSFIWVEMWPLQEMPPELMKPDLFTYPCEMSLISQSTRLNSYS
RXFP1 agonist: RXFP1 (human) receptor agonism; Q9HBX9; HEK293T-RXFP1 cAMP TR-FRET, 30 min; response scale: percent of porcine relaxin response, buffer zero; Potency, µM (titrated, usually from 57.5 µM), hits mostly activators; actives 0.3% (n = 370,000); AID 2676; active = well fitted activation curve with a large enough effect; inconclusive = small, poorly fitted or top-dose-only effect; note: nearly all actives have a fitted effect of over 60% in size
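Agonist response is measured as cAMP accumulation in an RXFP1-transfected HEK293T line under PDE4 inhibition. Values are scaled between buffer-only and 29 nM porcine relaxin, and EC50s come from standard Hill equation fits.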
gsp agonist: agonists of gsp mutant (McCune-Albright syndrome); gsp mutant cells, cAMP HTRF, 30 min; Potency, µM (series often up to 76.9 µM), most hits filed as activators; actives 0.13% (n = 340,000); AID 624287; active = well fitted activation curve with a large enough effect; inconclusive = small, poorly fitted or top-dose-only effect, or another doubt; inactive = no such curve, though single readings can be large or run the other way; cell line not stated here;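 note: phosphodiesterase inhibitor Ro 20-1724 added with compounds to block cAMP breakdown; nearly all actives have a fitted effect of over 60% in size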
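Cells stably selected in G418 were plated at 2000/well, grown 16-24 hr, then given compounds in DMSO with the PDE inhibitor […] (300 uM solution added) for 30 min at 37C; cAMP was read by HTRF.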
pAkt inh: blocks phosphorylation of Akt; Neuro2A IGF-stimulated pAkt S473 HTRF, 20 min; active compounds read low; activity change, % for hits at 50 µM; actives 0.32% (n = 360,000); in the data active = activity change below about -80%; inconclusive = mostly about -51% to -80%
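Neuro2A cells in DMEM with 0.5% FBS, overnight at 37 deg C, given compound at single 50 µM final, then IGF (6 nM final) for 20 min at 37 deg C. Lysed; phospho-Akt Ser473 by HTRF after 24 h, 665/615 ratio.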
gsp antag: gsp mutant antagonism; actives 0.4% (n = 340,000); Potency, µM (doses to about 76.9 µM), usual class: inhibitors; gsp-mutant cells, cAMP HTRF, 30 min; calls by dose curve; cell line not stated here;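 note: intracellular cAMP measured with PDE inhibitor Ro 20-1724 present during compound exposure; nearly all actives have a fitted effect of over 65% in size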
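G418-selected cells were plated in DMEM/10% FBS for 16-24 h at 37C, then treated with compounds plus the PDE inhibitor […] (300 uM solution added) for 30 min at 37C. Intracellular cAMP was measured by HTRF after 30 min lysis at room temperature.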
A number is an active result; . = inactive; ? = inconclusive; / = no result shown; [ ] = remark or other dose. Compounds with a hit are over-represented: about 1.2% of the library has one in this group of screens.

SMILES	RXFP1 antag	RXFP1 agonist	gsp agonist	pAkt inh	gsp antag
COc1cc(NC(c2ccccc2)c2ccccc2)cc(OC)c1OC	.	.	.[15.4 µM]	.	11µM
COc1ccc(C)cc1NC(=O)COC(=O)c1c(C)nn(-c2ccccc2)c1C	.	.	.	.	39.8µM
N#CC1(c2ccccc2)CCC(=O)N1c1ccccc1 (configuration not stated)	.	.	.	.	.
CCCCOc1ccccc1C(=O)Nc1nonc1-c1ccccc1	.	.	/	/	/
COc1ccc(N(C)C(=O)c2ccc3c(Cl)c4c(nc3c2)CCCC4)c(OC)c1	-96	.	.	.	?
CC(C)(C)C(=O)NCCc1nc2ccccc2n1CCCCOc1ccc(Cl)cc1	-85	.	/	/	/
COc1ccc2nc(NC(=O)c3ccoc3C)sc2c1	.	.	.	-110%	.
COc1ccccc1N1CCN(c2ccc(-c3nc(-c4ccccc4)no3)cc2[N+](=O)[O-])CC1	/	.	/	/	/
COc1ccc(/C=C2\SC(=S)N(CCC(=O)Nc3ccccc3C(=O)O)C2=O)cc1	.	.	.	.	.
O=C(Nc1ccc2nc(SCC(=O)N3CCOCC3)sc2c1)c1cccc(F)c1	-86	.	/	/	/
COc1ccc(CNC(=O)C2CCN(S(=O)(=O)Cc3ccccc3)CC2)cc1	.	.	/	/	/
Cc1ccc(S(=O)(=O)N2CCN(C(=O)CN3CCCCC3)C2)cc1	.	.	.	-101.1%	.
COc1ccc2nc(NC(=O)c3cc(C)oc3C)sc2c1	.	.	.	.	.
CC(C)(C)OC(=O)N[C@@H](Cc1ccccc1)c1nnc(S(=O)(=O)Cc2ccccc2)o1	/	.	/	/	/
O=C(CSCc1cccc(Br)c1)N=Nc1c(O)[nH]c2ccccc12	.	.	.	.	.
COc1cc2[nH]c(=S)n(CC3CCCO3)c(=O)c2cc1OC (configuration not stated)	-94	.	.	/	.
COC(=O)Nc1nc(C)c(C(=O)N(C)C)s1	.	.	.	-126.5%	.
CC(CC(=O)N1CCN(c2cccc(Cl)c2)CC1)S(=O)(=O)c1ccc2c(c1)NC(=O)CO2 (configuration not stated)	.	.	.	.	28µM
CCc1ccc(C2CC(=O)c3c([nH]c(C(=O)OCCOc4ccccc4)c3C)C2)cc1 (configuration not stated)	.	.	/	/	/
CCOc1ccccc1N1CC(C(=O)Nc2nccs2)CC1=O (configuration not stated)	.	.	.	-124%	.
COc1ccccc1CN1COc2ccc3c(oc(=O)c4ccccc43)c2C1	.	18µM	/	/	/
CCS(=O)(=O)c1ncc(Cl)c(C(=O)Nc2ccc(S(=O)(=O)N3CCCC(C)C3)cc2)n1 (configuration not stated)	-119.0	.	.[15.4 µM]	.	?
C=CC[n+]1c(-c2ccc(Cl)cc2Cl)csc1Nc1c(C)n(C)n(-c2ccccc2)c1=O	-67.8	.	.	.	?
COc1cccc(C(=O)N2c3nc(-c4ccco4)nn3C3(CCCCC3)[C@@H]3CCCC[C@@H]32)c1	-65	.	/	/	/
Cc1nnc2sc(SCC(=O)N3CCC(C)CC3)nn2c1=O	.	?	?	.	.
SMILES	RXFP1 antag	RXFP1 agonist	gsp agonist	pAkt inh	gsp antag
CC12CCC(C(=O)N(CSC(=S)N/N=C\c3ccccc3)C1=O)C2(C)C (configuration not stated)	.	.	.	.	.
O=S(=O)(c1ccc(Br)cc1)N1CCCN(Cc2cccc(F)c2)CC1	.	.	.	.	.
CCCCn1c(SCC(=O)Nc2cc(C)on2)nc2ccsc2c1=O	.	?	.	-101%	.
COc1ccc(N(C)C(=O)c2cc3c(s2)-c2ccccc2OC3)cc1	-64	.	/	/	/
OCC(O)CS (configuration not stated)	.	/	/	/	/
N#Cc1c(NC(=O)c2ccccc2)sc2c1CCCCC2	.	.	.	.	.
O=C(O)/C=C/C(=O)Nc1ccc(C2(c3ccc(NC(=O)/C=C/C(=O)O)cc3)c3ccccc3-c3ccccc32)cc1	-61	.	.	.	.
COc1ccc(OC(=O)N(CC(=O)O)Cc2ccc(OCCc3nc(-c4ccccc4)oc3C)cc2)cc1	.	/	/	/	/
COc1cccc(CNc2ncc(Br)cc2Br)c1O	-78	.	.	.	.
O=C(Nc1nc(-c2cccs2)c(C(=O)C(F)(F)F)s1)c1ccccc1	/	.	.	.	?
FC(F)(F)c1nc(=S)c2ccccc2[nH]1	.	.	2.24µM	.	.
COc1ccc(NC(=O)CCc2c(C)nc3nc(C)nn3c2C)cc1	.	.	.	-118%	.
COc1cccc(-c2nc(SCC(=O)NC3CCCC3)c(-c3ccc(F)cc3)[nH]2)c1	?	.	/	/	/
S=c1[nH]nc(-c2ccccc2)c2ccccc12	-84.2	.	?	.	.
CC1CCN(C(=S)NC(=O)c2ccc(C(C)(C)C)cc2)CC1	.	.	.	.	.
O=C(c1cccc(Cl)c1)N1c2ncnn2C2(CCCCC2)[C@@H]2CCCC[C@@H]21	-61	.	/	/	/
COc1ccc(C2C(C#N)=C(N)OC3=C2C(=O)CC(C)(C)C3)cc1OC (configuration not stated)	-76	.	.	.	.
CCN(CC)CC(=O)Nc1c(C)cccc1C(=O)OC	.	/	/	/	/
CNC(=O)CN(CCN(CCN(CC(=O)[O-])CC(=O)NC)CC(=O)[O-])CC(=O)[O-].O.[Gd+3]	.	/	/	/	/
Cc1ccc(C(=O)Nc2nc(-c3ccco3)c(-c3ccco3)s2)o1	-81	.	.	.	?
CC[C@H](C)NC(=O)CCCCCn1c(=S)[nH]c2c([nH]c3ccc(OC)cc32)c1=O	-79.9	.	.	.	.
COc1cccc(CC2(CO)CCCN(Cc3ccc(C)s3)C2)c1 (configuration not stated)	-78	.	.[15.4 µM]	.	.
COc1ccc(C(=O)CN2C(=O)N(c3cc(C)cc(C)c3)S(=O)(=O)c3ccccc32)cc1	.	.	/	/	/
Cc1ccccc1OCC(O)CNC1CCC(NCC(O)COc2ccccc2C)CC1 (configuration not stated)	-101	.	.	.	.
CCC(=O)N1CCc2cc(Br)cc(S(=O)(=O)NCCN3CCCC3)c21	.	.	.	.	.
SMILES	RXFP1 antag	RXFP1 agonist	gsp agonist	pAkt inh	gsp antag
COc1cc(NC(=O)COc2cccc3c2OC(C)(C)C3)cc(OC)c1OC	.	.	.	.	35.5µM
NC(=O)NC1N=C([O][Al])NC1=O (configuration not stated)	.	/	/	/	/
CCN(CC)CCn1c2c(c(SCC(=O)Nc3cccc(C(F)(F)F)c3)nc1=O)CCC2	.	.	/	/	/
O=C(OCc1ccco1)c1ccc2c(c1)N(Cc1ccc([N+](=O)[O-])cc1)C(=O)c1ccccc1S2	/	.	/	/	/
O=C(NCc1ccccc1)c1ccc2c(=O)n(CCCN3CCCC3=O)c(=S)[nH]c2c1	-73.8	.	.	?	.
CC(C)CCCC(C)NCCC(C)C (configuration not stated)	.	/	/	/	/
Cc1ccc2c(CC(=O)N3CCN(c4cccc(Cl)c4)CC3)coc2c1	?	.	/	/	/
N#C/C(=C/c1ccc(C(=O)O)cc1)C(=O)NCc1ccccc1	.	.	.	.	.
